Inhibition data for one molecule are collected here from ChEMBL document CHEMBL1961873, “Compounds: GSK PKIS; Assays: Nanosyn kinase panel” (2012).

In experiment [1] the target is Sphingosine kinase 1 (Homo sapiens) (UniProt Q9NYA1). Particulars: at 1 µM.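 Further: mean SPHK1 inhibition value reported from the GSK PKIS kinase panel screen.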
Experiment [2] concerns the target T1, Sphingosine kinase 2 (Homo sapiens) (UniProt Q9NRA0).
T1 sequence (whole entry): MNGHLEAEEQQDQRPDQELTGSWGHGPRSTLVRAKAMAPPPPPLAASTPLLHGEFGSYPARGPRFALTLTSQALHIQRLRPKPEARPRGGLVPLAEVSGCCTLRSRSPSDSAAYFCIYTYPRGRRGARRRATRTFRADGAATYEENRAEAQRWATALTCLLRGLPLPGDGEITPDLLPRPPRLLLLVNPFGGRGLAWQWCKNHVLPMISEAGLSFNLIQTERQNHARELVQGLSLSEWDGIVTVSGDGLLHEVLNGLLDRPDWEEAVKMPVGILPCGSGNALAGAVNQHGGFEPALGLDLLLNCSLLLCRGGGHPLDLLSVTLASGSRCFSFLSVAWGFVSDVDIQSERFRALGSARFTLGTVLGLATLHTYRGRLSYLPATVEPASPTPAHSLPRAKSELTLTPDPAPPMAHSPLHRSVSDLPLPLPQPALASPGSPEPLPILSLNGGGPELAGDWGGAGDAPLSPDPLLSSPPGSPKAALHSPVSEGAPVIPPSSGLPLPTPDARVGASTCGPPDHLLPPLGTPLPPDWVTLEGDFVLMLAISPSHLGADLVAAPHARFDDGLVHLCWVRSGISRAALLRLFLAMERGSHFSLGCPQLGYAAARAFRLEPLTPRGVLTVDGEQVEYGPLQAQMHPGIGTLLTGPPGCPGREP
Conditions: at 0.1 µM.

In experiment [3] the target is T1, Sphingosine kinase 2 (Homo sapiens). Conditions: at 1 µM.
The target in experiment [4] is Casein kinase II subunit alpha (Homo sapiens) (UniProt P68400). Conditions: at 0.1 µM.
Casein kinase II subunit alpha (Homo sapiens), sequence (P68400 whole entry, looked up): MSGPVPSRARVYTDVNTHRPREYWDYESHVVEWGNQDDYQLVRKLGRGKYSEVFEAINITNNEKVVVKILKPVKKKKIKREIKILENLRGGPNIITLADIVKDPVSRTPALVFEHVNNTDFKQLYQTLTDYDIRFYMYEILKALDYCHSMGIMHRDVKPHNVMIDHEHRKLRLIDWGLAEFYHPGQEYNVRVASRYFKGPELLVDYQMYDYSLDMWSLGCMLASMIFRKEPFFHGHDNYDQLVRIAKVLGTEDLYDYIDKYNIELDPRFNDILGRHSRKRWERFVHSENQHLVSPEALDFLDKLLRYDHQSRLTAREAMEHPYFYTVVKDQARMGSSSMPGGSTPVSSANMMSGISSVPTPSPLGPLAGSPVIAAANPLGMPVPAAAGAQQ
The target is the same in experiment [5]. Conditions: at 1 µM.
Experiment [6] deals with T2, Inhibitor of nuclear factor kappa-B kinase subunit alpha (Homo sapiens) (UniProt O15111).
T2 sequence (whole entry): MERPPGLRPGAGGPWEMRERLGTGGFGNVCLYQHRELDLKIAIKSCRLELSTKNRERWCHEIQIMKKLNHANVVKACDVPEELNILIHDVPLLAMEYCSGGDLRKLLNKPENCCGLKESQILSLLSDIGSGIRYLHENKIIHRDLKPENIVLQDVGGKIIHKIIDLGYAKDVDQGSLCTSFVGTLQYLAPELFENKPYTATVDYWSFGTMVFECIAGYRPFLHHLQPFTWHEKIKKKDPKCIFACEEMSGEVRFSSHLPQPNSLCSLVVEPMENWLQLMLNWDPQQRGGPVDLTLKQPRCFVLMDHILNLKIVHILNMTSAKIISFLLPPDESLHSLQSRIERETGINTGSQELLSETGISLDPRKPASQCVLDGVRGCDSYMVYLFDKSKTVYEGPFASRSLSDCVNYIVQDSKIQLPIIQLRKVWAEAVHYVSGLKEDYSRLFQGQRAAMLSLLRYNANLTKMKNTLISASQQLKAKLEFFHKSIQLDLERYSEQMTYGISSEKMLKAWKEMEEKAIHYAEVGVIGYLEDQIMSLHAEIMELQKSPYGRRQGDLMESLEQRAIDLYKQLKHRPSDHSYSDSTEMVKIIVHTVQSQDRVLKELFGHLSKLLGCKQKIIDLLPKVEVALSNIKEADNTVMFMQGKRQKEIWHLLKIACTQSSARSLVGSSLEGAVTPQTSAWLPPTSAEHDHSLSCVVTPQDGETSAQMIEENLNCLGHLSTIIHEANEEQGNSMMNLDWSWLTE
Conditions: at 0.1 µM.

For experiment [7], the target named is T2, Inhibitor of nuclear factor kappa-B kinase subunit alpha (Homo sapiens). Particulars: at 1 µM.
Experiment [8] has as its target T3, Inhibitor of nuclear factor kappa-B kinase subunit beta (Homo sapiens) (UniProt O14920).
T3 sequence (whole entry): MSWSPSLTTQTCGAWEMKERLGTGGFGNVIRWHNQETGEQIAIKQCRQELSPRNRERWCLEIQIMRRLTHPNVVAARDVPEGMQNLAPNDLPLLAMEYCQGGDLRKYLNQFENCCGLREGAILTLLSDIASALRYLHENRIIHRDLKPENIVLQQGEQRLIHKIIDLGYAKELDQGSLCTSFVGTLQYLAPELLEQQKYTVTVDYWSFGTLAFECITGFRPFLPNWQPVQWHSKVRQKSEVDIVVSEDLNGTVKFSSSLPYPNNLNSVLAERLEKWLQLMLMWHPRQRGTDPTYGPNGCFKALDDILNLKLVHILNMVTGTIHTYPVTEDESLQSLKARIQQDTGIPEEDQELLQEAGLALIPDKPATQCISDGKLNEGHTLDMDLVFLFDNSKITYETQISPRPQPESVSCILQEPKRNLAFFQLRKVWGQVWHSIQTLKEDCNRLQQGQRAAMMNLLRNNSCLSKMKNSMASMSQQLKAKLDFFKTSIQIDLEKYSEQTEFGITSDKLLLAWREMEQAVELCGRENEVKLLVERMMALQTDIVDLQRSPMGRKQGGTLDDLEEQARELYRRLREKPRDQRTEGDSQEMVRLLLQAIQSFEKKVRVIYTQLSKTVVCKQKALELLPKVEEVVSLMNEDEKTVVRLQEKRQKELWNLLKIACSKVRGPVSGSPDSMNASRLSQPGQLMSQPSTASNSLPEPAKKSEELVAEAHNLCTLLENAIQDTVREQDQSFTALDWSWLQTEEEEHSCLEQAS
Conditions: at 0.1 µM.

The target of experiment [9] is T3, Inhibitor of nuclear factor kappa-B kinase subunit beta (Homo sapiens). Particulars: at 1 µM.
The target in experiment [10] is T4, Inhibitor of nuclear factor kappa-B kinase subunit epsilon (Homo sapiens) (UniProt Q14164).
T4 sequence (whole entry): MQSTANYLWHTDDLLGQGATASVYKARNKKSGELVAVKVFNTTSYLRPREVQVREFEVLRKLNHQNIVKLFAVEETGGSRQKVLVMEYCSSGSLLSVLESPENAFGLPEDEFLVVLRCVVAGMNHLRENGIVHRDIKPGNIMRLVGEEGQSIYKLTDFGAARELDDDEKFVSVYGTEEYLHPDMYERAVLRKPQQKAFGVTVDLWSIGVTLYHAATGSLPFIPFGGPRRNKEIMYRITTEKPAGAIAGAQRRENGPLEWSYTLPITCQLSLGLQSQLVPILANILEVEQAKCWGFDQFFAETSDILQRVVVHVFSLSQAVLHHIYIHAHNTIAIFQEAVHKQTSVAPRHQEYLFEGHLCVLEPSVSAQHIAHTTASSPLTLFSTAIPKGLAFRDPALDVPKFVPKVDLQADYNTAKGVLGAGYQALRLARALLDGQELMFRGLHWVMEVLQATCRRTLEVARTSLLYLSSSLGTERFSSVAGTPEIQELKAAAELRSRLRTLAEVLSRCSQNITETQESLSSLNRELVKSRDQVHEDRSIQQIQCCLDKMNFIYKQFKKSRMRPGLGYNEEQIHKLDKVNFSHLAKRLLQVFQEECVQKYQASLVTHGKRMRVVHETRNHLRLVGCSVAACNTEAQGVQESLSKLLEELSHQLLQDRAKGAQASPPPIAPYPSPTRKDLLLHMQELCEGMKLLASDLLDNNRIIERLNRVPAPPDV
Particulars: at 0.1 µM.

The target in experiment [11] is T4, Inhibitor of nuclear factor kappa-B kinase subunit epsilon (Homo sapiens). Particulars: at 1 µM.
The target of experiment [12] is T5, Serine/threonine-protein kinase Nek1 (Homo sapiens) (UniProt Q96PY6).
T5 sequence (whole entry): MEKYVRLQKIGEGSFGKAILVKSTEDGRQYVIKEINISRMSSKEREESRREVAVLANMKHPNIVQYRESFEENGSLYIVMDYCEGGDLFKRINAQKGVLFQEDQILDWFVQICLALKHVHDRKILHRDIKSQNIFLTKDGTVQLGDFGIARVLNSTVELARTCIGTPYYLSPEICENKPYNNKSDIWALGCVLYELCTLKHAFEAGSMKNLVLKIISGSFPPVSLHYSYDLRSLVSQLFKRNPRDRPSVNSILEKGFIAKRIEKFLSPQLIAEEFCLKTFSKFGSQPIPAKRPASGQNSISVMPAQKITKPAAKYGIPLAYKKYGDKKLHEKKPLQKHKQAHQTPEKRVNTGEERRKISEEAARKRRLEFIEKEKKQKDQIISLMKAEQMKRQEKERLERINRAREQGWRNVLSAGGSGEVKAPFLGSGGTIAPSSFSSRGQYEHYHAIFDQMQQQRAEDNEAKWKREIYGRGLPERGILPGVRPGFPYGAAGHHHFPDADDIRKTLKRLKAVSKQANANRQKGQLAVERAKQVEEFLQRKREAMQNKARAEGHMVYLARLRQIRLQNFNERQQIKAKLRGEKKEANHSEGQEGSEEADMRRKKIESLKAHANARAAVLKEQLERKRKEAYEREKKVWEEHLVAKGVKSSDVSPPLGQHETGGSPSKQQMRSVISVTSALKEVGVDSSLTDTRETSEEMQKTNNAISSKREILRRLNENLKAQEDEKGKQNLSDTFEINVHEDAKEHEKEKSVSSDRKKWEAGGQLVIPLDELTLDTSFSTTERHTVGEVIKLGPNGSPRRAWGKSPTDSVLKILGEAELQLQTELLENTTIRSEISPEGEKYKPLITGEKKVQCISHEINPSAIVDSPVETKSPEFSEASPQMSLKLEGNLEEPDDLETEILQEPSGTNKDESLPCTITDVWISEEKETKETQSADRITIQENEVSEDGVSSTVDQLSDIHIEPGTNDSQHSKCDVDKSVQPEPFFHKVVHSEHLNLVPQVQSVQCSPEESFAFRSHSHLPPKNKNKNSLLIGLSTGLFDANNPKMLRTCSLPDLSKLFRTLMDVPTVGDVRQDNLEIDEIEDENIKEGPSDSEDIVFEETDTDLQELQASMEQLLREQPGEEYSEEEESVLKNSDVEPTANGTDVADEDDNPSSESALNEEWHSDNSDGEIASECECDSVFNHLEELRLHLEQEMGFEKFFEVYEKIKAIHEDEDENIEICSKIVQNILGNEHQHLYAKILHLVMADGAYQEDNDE
Particulars: at 0.1 µM.

Experiment [13] concerns the target T5, Serine/threonine-protein kinase Nek1 (Homo sapiens). Conditions: at 1 µM.
For experiment [14], the target named is T6, Serine/threonine-protein kinase Nek2 (Homo sapiens) (UniProt P51955).
T6 sequence (whole entry): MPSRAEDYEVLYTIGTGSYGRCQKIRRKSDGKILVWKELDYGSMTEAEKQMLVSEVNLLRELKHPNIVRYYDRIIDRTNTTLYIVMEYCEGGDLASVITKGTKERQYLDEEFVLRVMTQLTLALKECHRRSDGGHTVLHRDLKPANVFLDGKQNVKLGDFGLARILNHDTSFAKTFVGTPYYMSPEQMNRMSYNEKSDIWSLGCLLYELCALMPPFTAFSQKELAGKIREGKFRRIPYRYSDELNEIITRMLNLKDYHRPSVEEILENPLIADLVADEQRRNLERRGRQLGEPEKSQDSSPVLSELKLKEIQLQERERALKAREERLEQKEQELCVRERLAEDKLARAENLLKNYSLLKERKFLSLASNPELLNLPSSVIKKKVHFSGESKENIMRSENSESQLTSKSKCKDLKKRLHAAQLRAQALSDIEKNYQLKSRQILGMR
Conditions: at 0.1 µM.

In experiment [15] the target is T6, Serine/threonine-protein kinase Nek2 (Homo sapiens). Particulars: at 1 µM.
Experiment [16] addresses Serine/threonine-protein kinase Nek6 (Homo sapiens) (UniProt Q9HC98). Conditions: at 0.1 µM.
The target is the same in experiment [17]. Conditions: at 1 µM.
The target in experiment [18] is Serine/threonine-protein kinase Nek7 (Homo sapiens) (UniProt Q8TDX7). Conditions: at 1 µM.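 Further: reported values are mean inhibition of NEK7 from the GSK PKIS kinase screening panel.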
Serine/threonine-protein kinase Nek7 (Homo sapiens), sequence (Q8TDX7 whole entry, looked up): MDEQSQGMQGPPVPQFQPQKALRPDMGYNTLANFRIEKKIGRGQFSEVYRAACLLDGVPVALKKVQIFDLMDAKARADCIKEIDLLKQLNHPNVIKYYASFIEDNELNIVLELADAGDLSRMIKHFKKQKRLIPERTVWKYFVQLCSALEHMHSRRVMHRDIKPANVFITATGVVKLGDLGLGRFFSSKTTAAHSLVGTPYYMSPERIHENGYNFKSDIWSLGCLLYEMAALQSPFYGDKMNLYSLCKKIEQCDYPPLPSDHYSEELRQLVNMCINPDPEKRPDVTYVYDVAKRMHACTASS
Experiment [19] deals with T7, Serine/threonine-protein kinase Nek9 (Homo sapiens) (UniProt Q8TD19).
T7 sequence (whole entry): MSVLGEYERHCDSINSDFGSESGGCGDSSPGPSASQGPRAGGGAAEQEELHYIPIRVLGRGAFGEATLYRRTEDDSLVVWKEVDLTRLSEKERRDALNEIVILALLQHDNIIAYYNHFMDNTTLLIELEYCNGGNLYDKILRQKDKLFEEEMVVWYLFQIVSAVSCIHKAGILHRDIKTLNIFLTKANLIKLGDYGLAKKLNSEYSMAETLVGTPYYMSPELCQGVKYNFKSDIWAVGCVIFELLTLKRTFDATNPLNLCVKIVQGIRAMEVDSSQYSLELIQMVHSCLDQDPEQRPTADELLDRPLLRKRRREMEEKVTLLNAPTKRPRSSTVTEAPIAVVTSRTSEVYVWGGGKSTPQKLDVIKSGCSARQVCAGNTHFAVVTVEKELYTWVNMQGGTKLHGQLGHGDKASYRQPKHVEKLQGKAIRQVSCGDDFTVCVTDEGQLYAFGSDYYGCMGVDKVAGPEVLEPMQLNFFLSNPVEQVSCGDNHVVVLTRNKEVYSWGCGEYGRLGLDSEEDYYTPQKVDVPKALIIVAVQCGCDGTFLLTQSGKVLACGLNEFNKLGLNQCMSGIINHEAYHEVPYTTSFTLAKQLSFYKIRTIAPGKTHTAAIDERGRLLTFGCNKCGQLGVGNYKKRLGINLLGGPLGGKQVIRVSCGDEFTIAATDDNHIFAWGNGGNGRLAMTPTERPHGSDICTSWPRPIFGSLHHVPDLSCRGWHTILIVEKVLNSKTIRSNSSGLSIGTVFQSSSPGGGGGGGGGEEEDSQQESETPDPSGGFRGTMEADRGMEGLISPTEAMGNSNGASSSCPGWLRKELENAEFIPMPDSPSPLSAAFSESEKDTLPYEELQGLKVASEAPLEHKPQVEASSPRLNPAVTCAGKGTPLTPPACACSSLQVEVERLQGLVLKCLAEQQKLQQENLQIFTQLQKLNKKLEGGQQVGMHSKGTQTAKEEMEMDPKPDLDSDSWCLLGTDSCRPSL
Conditions: at 0.1 µM.

What is called inhibition is the relative decrease from the control value, in per cent.

Serine/threonine-protein kinase Nek6 (Homo sapiens), sequence (Q9HC98 whole entry): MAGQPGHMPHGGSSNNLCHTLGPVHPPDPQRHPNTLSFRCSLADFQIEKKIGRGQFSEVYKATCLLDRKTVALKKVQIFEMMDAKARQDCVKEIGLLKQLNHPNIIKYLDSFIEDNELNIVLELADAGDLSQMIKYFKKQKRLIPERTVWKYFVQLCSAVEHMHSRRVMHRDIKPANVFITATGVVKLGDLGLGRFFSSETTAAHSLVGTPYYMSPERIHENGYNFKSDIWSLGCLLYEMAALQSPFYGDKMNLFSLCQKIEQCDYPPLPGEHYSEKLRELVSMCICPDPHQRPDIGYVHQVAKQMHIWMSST
Sphingosine kinase 1 (Homo sapiens), sequence (Q9NYA1 whole entry): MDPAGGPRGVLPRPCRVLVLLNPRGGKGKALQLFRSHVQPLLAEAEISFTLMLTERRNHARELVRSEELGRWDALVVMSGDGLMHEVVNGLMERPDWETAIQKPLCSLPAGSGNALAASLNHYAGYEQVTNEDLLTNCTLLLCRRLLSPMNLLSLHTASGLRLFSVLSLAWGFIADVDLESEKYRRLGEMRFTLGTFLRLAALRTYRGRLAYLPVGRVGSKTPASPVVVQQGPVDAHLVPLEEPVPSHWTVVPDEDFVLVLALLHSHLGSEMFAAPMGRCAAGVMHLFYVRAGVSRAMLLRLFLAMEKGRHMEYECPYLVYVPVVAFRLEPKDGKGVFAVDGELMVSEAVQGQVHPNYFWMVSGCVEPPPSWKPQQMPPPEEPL

Regarding `Cc1cc(-c2ccco2)cc(C)c1/C=C/c1cncc(-c2nn[nH]n2)c1`, the inhibition in [1] is -1.08%; in experiment [2] it was -0.36%; in [3], 1.61%; in [4] it was 1.49%; in experiment [5], 3.8%; in experiment [6], -1.31%. Also, the inhibition in experiment [7] was determined as 2.26%; in experiment [8], 3.61%; in experiment [9], 2.75%; in experiment [10] it was 4.22%; in experiment [11], 3.83%; in experiment [12], 1.34%. The inhibition is 1.67% in experiment [13]; 1.03% in [14]; 1.44% in experiment [15]; 0.53% in [16]; -0.1% in [17]; 0.89% in experiment [18]. Also, the inhibition in [19] came out at 3.25%.
